Results: PubChem BioAssay
Active and inactive are the calls of the source.

What was measured:
[1] = small molecules captured by biotinylated probe aFSTL3 – biochemical, small-molecule microarray, fluorescence 635/667, stem cell growth factor project, primary screen (AID 1064); conditions: higher = more signal;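 also: measures binding of the biotinylated anti-FSTL3 antibody to printed compounds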
[2] = binders from COS7 lysate, DM2A8 probe, primary screen, torsin A project, cell lysate, small-molecule microarray, fluorescence 635/667 (AID 1065); conditions: higher = more signal, COS7 lysate expressing mutant human TOR1A
[3] = small molecules captured by biotinylated probe aFGF2 – biochemical, small-molecule microarray, fluorescence 635/667, stem cell growth factor project, primary screen (AID 1067); conditions: higher = more signal;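 also: measures binding of biotinylated aFGF2 protein to printed compounds on slides; z-score merges feature fluorescence and signal-to-noise across triplicate slides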
[4] = small molecules captured by biotinylated probe aFGF10 – biochemical, small-molecule microarray, fluorescence 635/667, stem cell growth factor project, primary screen (AID 1071); conditions: higher = more signal;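 also: score merges 667 nm spot intensity and signal to noise from triplicate slides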
[5] = biological target: Neurogenic locus notch homolog protein 2 (Homo sapiens) (UniProt Q04721); assay: small molecules binding Notch2 protein – biochemical, small-molecule microarray, 635 nm fluorescence, stem cell growth factors, primary screen (AID 1073); conditions: higher = more signal
Sequence of Neurogenic locus notch homolog protein 2 (Homo sapiens) (Q04721 whole entry, looked up, canonical isoform): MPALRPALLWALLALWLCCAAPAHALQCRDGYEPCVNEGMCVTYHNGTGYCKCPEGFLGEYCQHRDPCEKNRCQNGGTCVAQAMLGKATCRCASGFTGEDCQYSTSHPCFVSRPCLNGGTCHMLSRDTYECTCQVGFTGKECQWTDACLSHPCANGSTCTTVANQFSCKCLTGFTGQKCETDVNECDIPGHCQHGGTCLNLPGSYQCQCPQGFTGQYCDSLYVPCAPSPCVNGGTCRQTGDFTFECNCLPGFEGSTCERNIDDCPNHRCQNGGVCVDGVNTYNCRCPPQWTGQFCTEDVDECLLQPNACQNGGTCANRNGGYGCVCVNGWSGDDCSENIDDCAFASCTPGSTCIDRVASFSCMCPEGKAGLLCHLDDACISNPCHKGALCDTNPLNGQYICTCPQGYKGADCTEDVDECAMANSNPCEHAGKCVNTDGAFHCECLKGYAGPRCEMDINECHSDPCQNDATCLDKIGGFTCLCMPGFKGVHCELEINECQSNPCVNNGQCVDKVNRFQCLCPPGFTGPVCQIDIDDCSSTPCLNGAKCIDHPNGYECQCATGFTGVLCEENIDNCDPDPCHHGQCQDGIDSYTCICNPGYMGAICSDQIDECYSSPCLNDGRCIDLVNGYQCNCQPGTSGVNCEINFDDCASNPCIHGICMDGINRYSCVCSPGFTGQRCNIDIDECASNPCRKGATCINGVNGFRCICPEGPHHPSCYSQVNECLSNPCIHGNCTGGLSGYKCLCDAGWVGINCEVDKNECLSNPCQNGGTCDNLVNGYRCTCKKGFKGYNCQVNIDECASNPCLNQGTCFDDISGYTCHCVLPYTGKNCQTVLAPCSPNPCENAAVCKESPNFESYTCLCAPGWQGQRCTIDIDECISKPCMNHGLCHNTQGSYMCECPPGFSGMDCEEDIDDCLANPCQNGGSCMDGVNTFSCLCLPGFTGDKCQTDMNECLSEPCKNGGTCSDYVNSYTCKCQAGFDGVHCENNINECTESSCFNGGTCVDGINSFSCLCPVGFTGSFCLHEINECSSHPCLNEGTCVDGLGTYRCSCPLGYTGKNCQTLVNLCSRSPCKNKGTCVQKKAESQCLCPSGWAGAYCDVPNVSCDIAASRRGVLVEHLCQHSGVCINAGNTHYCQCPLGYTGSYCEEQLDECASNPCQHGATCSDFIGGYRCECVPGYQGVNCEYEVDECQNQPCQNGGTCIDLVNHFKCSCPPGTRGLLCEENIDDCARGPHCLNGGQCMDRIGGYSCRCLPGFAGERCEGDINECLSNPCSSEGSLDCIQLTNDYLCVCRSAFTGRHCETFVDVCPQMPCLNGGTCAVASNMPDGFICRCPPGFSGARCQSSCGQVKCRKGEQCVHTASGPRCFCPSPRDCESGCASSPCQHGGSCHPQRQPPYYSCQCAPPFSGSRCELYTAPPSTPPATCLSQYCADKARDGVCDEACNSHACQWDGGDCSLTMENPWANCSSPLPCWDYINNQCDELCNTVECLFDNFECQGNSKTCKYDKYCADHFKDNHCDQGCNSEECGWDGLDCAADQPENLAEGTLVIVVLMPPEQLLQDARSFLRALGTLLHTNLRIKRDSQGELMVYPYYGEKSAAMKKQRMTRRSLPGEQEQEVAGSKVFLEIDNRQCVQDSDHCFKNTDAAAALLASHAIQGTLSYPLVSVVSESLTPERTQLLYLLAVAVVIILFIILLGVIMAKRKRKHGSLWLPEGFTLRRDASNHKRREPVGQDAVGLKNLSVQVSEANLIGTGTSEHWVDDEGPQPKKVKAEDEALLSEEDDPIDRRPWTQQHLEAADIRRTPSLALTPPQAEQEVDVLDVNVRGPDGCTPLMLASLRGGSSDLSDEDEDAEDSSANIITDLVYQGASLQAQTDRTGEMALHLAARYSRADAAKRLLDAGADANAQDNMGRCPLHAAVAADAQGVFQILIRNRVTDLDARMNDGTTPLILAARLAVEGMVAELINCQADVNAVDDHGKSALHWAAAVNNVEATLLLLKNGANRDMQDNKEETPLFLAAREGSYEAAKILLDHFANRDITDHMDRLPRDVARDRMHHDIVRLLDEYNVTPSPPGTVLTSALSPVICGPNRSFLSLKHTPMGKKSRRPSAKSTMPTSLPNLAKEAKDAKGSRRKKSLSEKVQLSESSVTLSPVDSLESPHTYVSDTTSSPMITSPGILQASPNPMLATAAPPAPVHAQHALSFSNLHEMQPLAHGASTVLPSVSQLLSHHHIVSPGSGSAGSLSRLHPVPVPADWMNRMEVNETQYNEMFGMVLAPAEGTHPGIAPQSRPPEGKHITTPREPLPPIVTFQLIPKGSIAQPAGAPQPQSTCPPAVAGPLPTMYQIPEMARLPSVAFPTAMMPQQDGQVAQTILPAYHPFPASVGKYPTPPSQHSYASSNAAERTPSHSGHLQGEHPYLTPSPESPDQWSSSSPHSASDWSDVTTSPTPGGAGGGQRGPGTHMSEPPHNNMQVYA

[6] = biological target: Pro-neuregulin-1, membrane-bound isoform (Homo sapiens) (UniProt Q02297); assay: small molecules binding neuregulin-1 protein – biochemical, small-molecule microarray, fluorescence 635/667, psychiatric disease protein project, primary screen (AID 1075); conditions: NRG1 binding, 635 nm fluorescence, higher = more signal;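 also: score combines 667 nm spot fluorescence with signal to noise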
[7] = system: Neuregulin-1 EGF-like domain; assay: small molecules binding NRG1 EGF domain – biochemical, small-molecule microarray, 635 nm fluorescence, primary screen (AID 1081); conditions: higher = more signal;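 also: binding of the protein to compounds printed on small-molecule microarray slides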
[8] = FRG1 expression reporter modulators in myotubes – cell-based, C2C12 myotubes, firefly/Renilla luciferase, luminescence, FRG1 inhibition for FSHD, primary screen (AID 1084); conditions: FRG1 promoter luciferase, higher = more signal, called active from +8 up or from −8 down
[9] = small molecules captured by biotinylated probe aFST – biochemical, small-molecule microarray, fluorescence 635/667, stem cell growth factor project, primary screen (AID 1086); conditions: higher = more signal;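 also: score merges 667 nm fluorescence with signal-to-noise of each printed compound spot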
[10] = binders of probe aHhip on microarray, primary screen, stem cell growth factor project, biochemical, small-molecule microarray, fluorescence 635/667 (AID 1087); conditions: higher = more signal;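 also: score merges spot fluorescence at 667nm with spot signal to noise ratio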
[11] = system: PRMT1 (protein arginine N-methyltransferase 1); assay: small molecules binding arginine methyltransferase PRMT1 – biochemical, small-molecule microarray, 635 nm fluorescence, primary screen (AID 1088); conditions: higher = more signal;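 also: binding of Prmt1 protein to compounds spotted on small-molecule microarray slides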
[12] = growth effects on S. cerevisiae YJM789 – YJM789 clinical isolate, OD600, 24 h, basal, primary screen (AID 1089); conditions: higher = more signal, called active from +8 up or from −8 down;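 also: growth of clinical yeast isolate S. cerevisiae YJM 789 seeded 1000 cells per well; test concentration not given here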
[13] = S. pombe growth modifiers, basal conditions – strain 972, OD600, 24 h, no modulator, primary screen (AID 1090);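 also: basal condition with compound alone and no growth modifier present; test concentration not given here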; conditions: S. pombe 972 growth, higher = more signal, called active from +8 up or from −8 down
[14] = budding yeast growth modifiers under rapamycin – strain BY4716, OD600, 96 h, primary screen (AID 1091); also: test concentration not given here; conditions: S. cerevisiae BY4716 + rapamycin, higher = more signal, called active from +8 up or from −8 down
[15] = biological target: Torsin-1A-interacting protein 2 (Homo sapiens) (UniProt Q8NFQ8); assay: small molecules binding lysate-expressed LULL1 – cell lysate, human LULL1 lysate, 635/667 nm fluorescence, primary screen (AID 1092); conditions: small-molecule microarray, hLULL1 lysate binding, 635 nm fluorescence; higher = more signal;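 also: probe is lysate of COS7 cells overexpressing human LULL1; score merges per-feature 667 nm fluorescence with signal-to-noise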
[16] = optical density change of DRC41 E. coli – strain DRC41, OD650, 24 h, E. coli filamentation project, primary screen (AID 1093);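 also: MC1000 strain lacking acrAB efflux and sulA so SOS filamentation is blocked; test concentration not given here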; conditions: E. coli DRC41 growth, higher = more signal, called active from +8 up or from −8 down
[17] = probe aLefty2 binding to arrayed compounds – biochemical, biotinylated probe, 635/667 nm fluorescence, primary screen (AID 1094); conditions: small-molecule microarray, higher = more signal;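 also: score merges spot fluorescence near 667 nm with spot signal-to-noise ratio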
[18] = system: Noggin (protein binding on small-molecule microarray); assay: small molecules binding Noggin protein – biochemical, 635/667 nm fluorescence, primary screen (AID 1095); conditions: 635 nm fluorescence, higher = more signal;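 also: score merges 667 nm feature fluorescence with signal to noise over triplicate slides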
[19] = biological target: Neurogenic locus notch homolog protein 3 (Homo sapiens) (UniProt Q9UM47); assay: small molecules binding NOTCH3 protein – biochemical, 635/667 nm fluorescence, primary screen (AID 1096); conditions: small-molecule microarray, 635 nm fluorescence, higher = more signal
Sequence of Neurogenic locus notch homolog protein 3 (Homo sapiens) (Q9UM47 whole entry, looked up): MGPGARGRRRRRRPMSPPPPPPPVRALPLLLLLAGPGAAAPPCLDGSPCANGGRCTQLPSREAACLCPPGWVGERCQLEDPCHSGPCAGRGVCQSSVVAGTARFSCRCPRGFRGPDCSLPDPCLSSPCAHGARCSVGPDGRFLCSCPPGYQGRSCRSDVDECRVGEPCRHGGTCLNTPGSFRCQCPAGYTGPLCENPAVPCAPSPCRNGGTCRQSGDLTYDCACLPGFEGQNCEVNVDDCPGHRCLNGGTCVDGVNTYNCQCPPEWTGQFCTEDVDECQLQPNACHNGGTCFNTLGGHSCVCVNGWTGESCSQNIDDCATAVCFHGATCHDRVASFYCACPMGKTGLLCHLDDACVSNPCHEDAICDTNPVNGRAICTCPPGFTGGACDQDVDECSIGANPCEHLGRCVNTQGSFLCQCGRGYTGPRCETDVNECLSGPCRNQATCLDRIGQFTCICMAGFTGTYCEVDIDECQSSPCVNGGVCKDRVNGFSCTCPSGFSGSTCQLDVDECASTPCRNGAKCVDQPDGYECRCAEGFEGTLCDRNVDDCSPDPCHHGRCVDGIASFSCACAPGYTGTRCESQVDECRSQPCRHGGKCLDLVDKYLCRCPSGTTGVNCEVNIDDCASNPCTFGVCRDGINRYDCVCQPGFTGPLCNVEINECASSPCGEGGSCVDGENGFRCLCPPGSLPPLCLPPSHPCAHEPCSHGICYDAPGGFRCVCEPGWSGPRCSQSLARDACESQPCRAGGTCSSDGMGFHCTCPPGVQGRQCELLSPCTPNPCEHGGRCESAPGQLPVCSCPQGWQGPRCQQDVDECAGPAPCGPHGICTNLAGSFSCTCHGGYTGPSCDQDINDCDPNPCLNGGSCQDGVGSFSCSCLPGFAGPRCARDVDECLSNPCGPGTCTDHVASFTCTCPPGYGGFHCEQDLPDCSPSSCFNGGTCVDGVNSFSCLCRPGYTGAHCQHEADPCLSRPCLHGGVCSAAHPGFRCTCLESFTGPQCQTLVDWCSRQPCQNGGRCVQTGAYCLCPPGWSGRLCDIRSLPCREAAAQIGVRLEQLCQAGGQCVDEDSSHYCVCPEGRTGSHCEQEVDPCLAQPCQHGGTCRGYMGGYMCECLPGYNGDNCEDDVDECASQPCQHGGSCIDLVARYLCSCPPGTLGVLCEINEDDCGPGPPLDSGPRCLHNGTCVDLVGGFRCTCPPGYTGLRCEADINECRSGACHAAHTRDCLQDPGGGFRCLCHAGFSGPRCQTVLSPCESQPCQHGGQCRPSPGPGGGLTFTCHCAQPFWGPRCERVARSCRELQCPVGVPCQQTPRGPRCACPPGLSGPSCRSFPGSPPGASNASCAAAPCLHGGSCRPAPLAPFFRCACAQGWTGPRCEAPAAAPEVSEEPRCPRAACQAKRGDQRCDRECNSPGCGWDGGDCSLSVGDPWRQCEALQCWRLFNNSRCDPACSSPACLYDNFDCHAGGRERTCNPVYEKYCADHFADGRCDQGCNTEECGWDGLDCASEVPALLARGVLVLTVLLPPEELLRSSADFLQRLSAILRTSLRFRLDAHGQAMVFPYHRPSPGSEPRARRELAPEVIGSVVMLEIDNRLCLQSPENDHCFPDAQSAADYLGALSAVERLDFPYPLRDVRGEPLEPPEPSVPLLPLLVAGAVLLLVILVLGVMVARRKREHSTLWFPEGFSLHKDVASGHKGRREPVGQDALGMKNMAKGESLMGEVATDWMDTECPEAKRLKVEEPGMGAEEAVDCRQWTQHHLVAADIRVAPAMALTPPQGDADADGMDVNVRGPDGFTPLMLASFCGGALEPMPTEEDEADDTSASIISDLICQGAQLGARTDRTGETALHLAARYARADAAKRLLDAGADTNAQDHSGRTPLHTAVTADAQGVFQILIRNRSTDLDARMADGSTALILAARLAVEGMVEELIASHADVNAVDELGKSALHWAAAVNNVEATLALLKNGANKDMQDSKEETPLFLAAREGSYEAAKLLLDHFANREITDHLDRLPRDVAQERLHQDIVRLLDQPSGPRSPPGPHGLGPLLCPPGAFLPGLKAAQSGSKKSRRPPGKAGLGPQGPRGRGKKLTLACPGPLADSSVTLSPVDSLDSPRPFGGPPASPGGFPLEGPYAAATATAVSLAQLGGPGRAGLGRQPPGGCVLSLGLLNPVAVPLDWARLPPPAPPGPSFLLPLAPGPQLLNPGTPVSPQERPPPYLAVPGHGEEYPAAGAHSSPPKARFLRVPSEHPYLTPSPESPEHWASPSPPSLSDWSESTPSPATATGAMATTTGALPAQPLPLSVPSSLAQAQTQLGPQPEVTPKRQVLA

[20] = probe aEGFR binding to arrayed compounds – biochemical, biotinylated probe, 635/667 nm fluorescence, primary screen (AID 1097); conditions: small-molecule microarray, higher = more signal;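 also: probe is a biotinylated anti-EGFR antibody binding compounds printed on slides; score combines fluorescence near 667 nm and signal to noise of each spot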

Structure (SMILES) | composite z-score [1] | composite z-score [2] | composite z-score [3] | composite z-score [4] | composite z-score [5] | composite z-score [6] | composite z-score [7] | z-score [8] | composite z-score [9] | composite z-score [10] | composite z-score [11] | z-score [12] | z-score [13] | z-score [14] | composite z-score [15] | z-score [16] | composite z-score [17] | composite z-score [18] | composite z-score [19] | composite z-score [20]
CC(C)=NOC(C)CN1CCCc2nc(C)c(C)cc21 (stereo not given) | -0.39 | -0.184 | -0.0408 | 0.897 | 0.652 | 0.702 | 0.61 | 0.833 (inactive) | 0.17 | -0.201 | 1.58 | 0.777 (inactive) | 0.516 (inactive) | 0.347 (inactive) | 1.31 | -0.196 (inactive) | 0.406 | 0.674 | 1.07 | 0.0287
CON=C[C@@H](OC)[C@H](C)C=CCC(=O)OC | -0.447 | 0.0818 | -0.191 | 0.172 | -0.0904 | -0.513 | -0.499 | -0.0681 (inactive) | 0.272 | 0.0401 | -0.608 | -0.177 (inactive) | -0.289 (inactive) | -0.0697 (inactive) | -0.312 | 0.0478 (inactive) | -0.0702 | 0.327 | -0.151 | -0.22
CO[C@@H]1C=CCC(=O)N[C@@H](C)C(=O)OC[C@@H](NS(=O)(=O)c2ccc(C)cc2)[C@H](C)C=CCC(=O)OC[C@H]1C | -0.296 | 0.43 | -0.238 | 0.199 | -0.765 | -0.589 | -0.919 | -1.04 (inactive) | -0.0849 | 0.21 | 0.375 | -0.413 (inactive) | -0.266 (inactive) | -0.411 (inactive) | -1.35 | 0.0927 (inactive) | -0.15 | 0.98 | -0.381 | -0.123
CC(CCN1CCCc2nc(C)c(C)cc21)=NOC[C@@H](O)COCc1ccco1 | 2.02 | 3.09 | 0.529 | 0.0131 | 0.164 | -0.0146 | 0.919 | 1.05 (inactive) | 2.79 | 3.19 | 1.53 | -1.86 (inactive) | 0.544 (inactive) | -0.831 (inactive) | 0.0346 | 0.798 (inactive) | 1.27 | 2.32 | 1.07 | 1.15
O=C1[C@H]2CCn3c(=O)n(Cc4cc5c(cc4Cl)OCO5)c(=O)n3[C@H]2[C@H](O)[C@@H]2O[C@H]12 | 1.24 | -0.0222 | -0.162 | -0.244 | -0.382 | -0.156 | 0.801 | -0.162 (inactive) | -0.332 | 0.0156 | -0.0582 | 0.821 (inactive) | -0.315 (inactive) | -0.224 (inactive) | -0.297 | 0.662 (inactive) | -0.255 | 0.27 | -0.802 | -0.173
COC(=O)[C@H](CCSC)NC(=O)CC=C[C@@H](C)CO | -0.738 | 2.66 | -0.123 | 0.708 | 0.175 | -0.399 | 0.818 | -0.202 (inactive) | 0.325 | 0.484 | 1.53 | 0.0662 (inactive) | 0.319 (inactive) | 0.451 (inactive) | 1.3 | 0.612 (inactive) | -0.0944 | 1.54 | 0.703 | 0.493
CCOC(=O)[C@H](Cc1ccccc1)NC(=O)CCC1CC(OC(=O)NCc2cccc3ccccc23)CC2(CCCC(COC(=O)NCCc3ccc(Cl)cc3)O2)O1 (stereo not given in full) | -0.487 | 0.0381 | -0.205 | 0.13 | 0.597 | 0.108 | 0.966 | 0.903 (inactive) | -0.0328 | -0.0645 | 1.15 | -0.69 (inactive) | -0.0785 (inactive) | -0.647 (inactive) | 1.3 | -0.159 (inactive) | -0.253 | 0.448 | 0.974 | -0.0922
C[C@H]1CC[C@H]2C(=O)N[C@H](Cc3ccccc3)C(=O)N2[C@@H]1c1ccccc1 | -0.335 | 0.524 | -0.0893 | 0.412 | 0.301 | -0.717 | 0.366 | 1.33 (inactive) | 0.0175 | -0.13 | -0.0481 | 0.492 (inactive) | 0.0432 (inactive) | -0.489 (inactive) | 0.217 | 0.805 (inactive) | -0.17 | 0.413 | -0.304 | -0.0794
CCOC(=O)[C@H](CC(C)C)NC(=O)CCC1CC(OC(=O)NCCc2ccc(F)cc2)CC2(CCCC(COC(=O)NCCOC)O2)O1 (stereo not given in full) | 0.12 | 0.305 | -0.043 | 0.862 | 1.15 | 0.32 | 1.13 | 1.44 (inactive) | 0.158 | 0.0092 | 1.41 | 0.513 (inactive) | 1.13 (inactive) | 1.5 (inactive) | 1.7 | -1.02 (inactive) | -0.025 | 0.382 | 0.998 | -0.0975
O=C1C2=CC[C@H]3C(=O)N(c4ccc(F)cc4F)C(=O)[C@H]3[C@H]2[C@H](O)[C@@H]2O[C@H]12 | -0.598 | 0.45 | -0.116 | 0.37 | 0.291 | -0.0808 | 0.0508 | 0.264 (inactive) | 1.14 | -0.0994 | 0.137 | -0.892 (inactive) | 0.151 (inactive) | 0.0688 (inactive) | -0.034 | 0.601 (inactive) | -0.124 | 0.526 | 0.634 | -0.0967
O=C1C2=CC[C@H]3C(=O)N(C[C@@H]4CCCO4)C(=O)[C@H]3[C@H]2[C@H](O)[C@@H]2O[C@H]12 | -0.275 | 0.191 | -0.0878 | 0.111 | -0.0143 | -0.209 | 0.75 | -1.42 (inactive) | -0.258 | -0.145 | 0.514 | 0.0382 (inactive) | -0.722 (inactive) | 0.109 (inactive) | -0.553 | -0.0137 (inactive) | -0.126 | -0.0904 | -0.264 | -0.0565
